Screening data from PubChem.
In the library only some 7.4% were active in any assay of this set; here they are far more common.
Luc counter: Kinase-Glo luciferase inhibition (counter-screen); Q27757; Potency, µM (series often up to 38.3 µM), without a hit: top-dose activity change, negative = inhibition, most hits filed as inhibitors; Kinase-Glo luciferase, ATP luminescence, 8 min; 200,000 tested, 0.28% active; note: % is set by controls: 0 for no effect and ±100 for the full control effect; nearly all actives have a fitted effect of over 60% in size
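Compounds were added to a substrate mix at pH 7.2 (50 mM imidazole, 10 uM ATP, within the enzyme's linear range), followed by Kinase-Glo detection reagent; luminescence was measured after 8 minutes at ambient temperature.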
ELG1 genotoxic: induces genotoxicity in HEK293T cells with luciferase-tagged ELG1. 330,000 tested, 1.3% active. HEK293T ELG1-luciferase reporter, luminescence, 16 h. Potency, µM (titrated, usually from 46 µM), without a hit: at the highest dose activity change, positive = activation, hits mostly activators; note: % of control where 0% means no effect; nearly all actives have a fitted effect of over 60% in size
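Step 1: seed 2,000 HEK293T ELG1-luciferase cells per well. Step 2: add compound or DMSO, incubate 16 hr at 37 °C. Step 3: ONE-Glo, 30 min at room temperature, read luminescence.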
SMN2 splice enh: SMN2 splice variant enhancement; HEK293 SMN2-luciferase splicing reporter, luminescence, 30-36 h; Potency, µM (doses to about 46.1 µM), for the others: top-dose activity change, positive = activation, most hits filed as activators; 210,000 tested, 2.8% active; note: % of control where 0% means no effect; nearly all actives have a fitted effect of over 55% in size
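qHTS luciferase splicing reporter: luminescence rises when SMN2 exon 7 is included in transfected HEK293 cells. Compound exposure lasted 30-36 h at 37C, with 4.5 mM final sodium butyrate as control, followed by a ONE-Glo read.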
NPC1 promoter act: activators of NPC1 promoter. 320,000 tested, 2.4% active. Huh7 NPC1 promoter luciferase reporter, 24 h. Potency, µM (top dose mostly 9.22 µM), for the others: at the top dose activation, most hits filed as activators; note: % of control where 0% means no effect; nearly all actives have a fitted effect of over 60% in size
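NPC1 promoter–luciferase Huh7 cells; 24 h compound; luminescence.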
Rab9 promoter act: Rab9 promoter activation; Huh7 Rab9 promoter-luciferase reporter, luminescence, 24 h; Potency, µM (top dose mostly 9.22 µM), for the others: at the highest dose activation, negative = inhibition, most hits filed as activators; AID 485297; 320,000 tested, 2.8% active; note: % of control where 0% means no effect; nearly all actives have a fitted effect of over 60% in size
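Steps: seed 1500 Huh7 Rab9-luc cells per well, rest 2 h at 37 °C; add compound in DMSO; incubate 24 h; add luciferase reagent, 10 min ambient; read luminescence.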
FLuc counter: inhibits or activates purified firefly luciferase, miR-21 counter-screen; P08659; purified FLuc, Km substrates, luminescence inhibition; Potency, µM (series often up to 57.5 µM), for inactives: at the top dose activity change, negative = inhibition, hits mostly inhibitors; 360,000 tested, 6.9% active;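 note: plate controls were vehicle for no effect and reference inhibitor for full effect; nearly all actives have a fitted effect of over 55% in size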
Target sequence (P08659 whole entry, looked up): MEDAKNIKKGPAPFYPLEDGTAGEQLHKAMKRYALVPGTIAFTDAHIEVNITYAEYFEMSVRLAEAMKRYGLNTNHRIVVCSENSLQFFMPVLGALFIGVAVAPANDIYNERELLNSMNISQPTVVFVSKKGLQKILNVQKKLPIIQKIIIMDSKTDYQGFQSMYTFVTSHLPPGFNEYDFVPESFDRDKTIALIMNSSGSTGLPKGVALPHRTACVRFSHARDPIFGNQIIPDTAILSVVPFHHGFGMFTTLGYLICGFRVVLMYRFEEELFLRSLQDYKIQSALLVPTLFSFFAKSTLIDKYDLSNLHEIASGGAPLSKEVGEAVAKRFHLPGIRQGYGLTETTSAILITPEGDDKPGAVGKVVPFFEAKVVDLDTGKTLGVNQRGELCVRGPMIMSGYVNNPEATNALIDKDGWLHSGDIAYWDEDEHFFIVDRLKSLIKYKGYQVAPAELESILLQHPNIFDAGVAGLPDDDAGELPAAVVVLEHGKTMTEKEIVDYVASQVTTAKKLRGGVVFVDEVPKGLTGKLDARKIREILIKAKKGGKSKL
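Purified P. pyralis luciferase (10nM final) with 10uM D-luciferin and 10uM ATP (Km levels) in 50mM Tris acetate pH 7.5, 10mM Mg acetate, 0.01% Tween-20, 0.05% BSA; qHTS 6-point titration, ~60 µM downward; luminescence read.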
Numbers without * were called inactive; ? = inconclusive; / = not tested or not shown; [ ] = dose if it differs, or a comment. Calls come from the whole dose curve; as a rule, active = well fitted curve in the direction sought with a large enough effect; inconclusive = small, poorly fitted or top-dose-only effect, or another doubt; inactive = no such curve, though single readings can be large; an effect the other way counts as inactive or inconclusive. Potency is the fitted concentration of half-maximal effect.

SMILES	Luc counter	ELG1 genotoxic	SMN2 splice enh	NPC1 promoter act	Rab9 promoter act	FLuc counter
O=C(Nc1cccc([N+](=O)[O-])c1)c1cc2ccccc2cc1O	/	15%	/	3%	-40%	0.95µM*
CC(=O)Oc1ccc2nc(/C=C/c3ccc(C=O)cc3)oc(=O)c2c1	/	3%	/	-4%	-2%	?
CC(C)(C)C1CCC(=O)N(CCSc2ccccc2)CC1 (stereo unspecified)	/	?	/	2.5µM*	3.2µM*	7.6µM*
CN(C)c1ccc(NC(=S)c2ccccn2)cc1	13µM*	?	0.5µM*	?	0.32µM*	0.085µM*
CC(=O)Oc1ccc(C(=O)Nc2cccc(C(=O)Nc3ccccc3C(=O)O)c2)cc1	/	-6%	/	-3%	2%	11µM*
COc1cccc(N=Nc2ccc(O)c3ncccc23)c1	/	?	/	22%	-18%	6µM*
O=C(/C=C/c1ccc2c(c1)OCO2)Nc1nc2ccc(F)cc2s1	/	?	/	1.8µM*	1.4µM*	?
Cc1cccc(-n2ncc3c(Nc4c(C)cc(C)cc4C)ncnc32)c1	/	/	/	/	/	-9%
CC1(C)O[C@@H]2O[C@H]([C@@H]3COC(C)(C)O3)[C@H](N)[C@H]2O1	-2%[7.66 µM]	/	1%[9.22 µM]	/	/	/
COc1ccc(-c2cc3ncc(C(=O)c4cc([N+](=O)[O-])ccc4O)cn3n2)cc1	/	/	-11%	/	/	?
Cc1ccc(C(=O)c2cc3ccccc3o2)cc1C	-9%	16µM*	?	2.2µM*	3.5µM*	4.8µM*
O=C(Nc1ccc(Cl)cc1)C1CCN(S(=O)(=O)c2ccc(Br)s2)CC1	/	/	-61%	/	/	-2%
Cc1cccc2[nH]c(-c3ccc(NC(=O)c4ccco4)cc3)nc12	?	?	14µM*	2.2µM*	1µM*	4.8µM*
c1csc(-c2ccn[nH]2)c1	/	4%	/	0%	2%	-16%
COc1ccc(Cn2c(=O)c3oc4ccccc4c3n(Cc3ccc(F)cc3)c2=O)cc1	/	/	/	/	/	-3%
Cc1ccc(NC(=O)c2nc[nH]c2C(=O)N2CCc3ccccc3C2)cc1	/	1%	/	-1%	1%	6%
CC(C)=CC(=O)NCCc1ccccc1	?	/	13µM*	/	/	13µM*
Cc1cc(C(=O)OCC(=O)Nc2cc(S(=O)(=O)N(C)C)ccc2C)c2ccccc2n1	0%	-6%	9%	-1%	-5%	-1%
COc1ccccc1C(=O)O/N=C(\N)c1ccccn1	/	?	/	1.4µM*	1.3µM*	11µM*
CCN(CC)CCCNc1oc(/C=C/c2ccc(OC)c(OC)c2)nc1C#N	/	/	3%	/	/	-3%
O=C(NC(=S)Nc1ccc([N+](=O)[O-])cc1O)C1CCCCC1	/	-6%	/	11%	8%	?
CCCc1cc(C(=O)Nc2cccnc2)no1	?	?	19%	1%	8%	15µM*
COc1ccc(-c2noc(CNC(=O)c3ccccc3Br)n2)cc1	/	/	-10%	/	/	-1%
CC1CCN(c2ccc(-c3ccc(NC(=O)C(F)(F)F)cc3)nn2)CC1	/	0.73µM*	/	0.13µM*	0.5µM*	?
Cc1nc(S/C(=C/c2ccc(-c3ccc(C(=O)O)cc3)o2)C(=O)O)n[nH]1	/	1%	/	0%	2%	?
SMILES	Luc counter	ELG1 genotoxic	SMN2 splice enh	NPC1 promoter act	Rab9 promoter act	FLuc counter
O=C(/C=C/c1ccco1)Oc1ccc(C(=S)N2CCOCC2)cc1	-1%	17%	-55%	0%	-2%	?
CC(C)NC(=O)c1cc(-c2ccc(Br)cc2)on1	-4%	?	20µM*	1.4µM*	1.6µM*	2.7µM*
Cc1ccc([N+](=O)[O-])cc1N/C=C/C(=O)c1ccco1	-1%	-3%	-7%	26%	-1%	?
Cc1ccc(NC(=O)c2cc3nc(C)cc(C)n3n2)cc1	-4%	1.5µM*	11µM*	0.63µM*	0.89µM*	4.8µM*
CCOC(=O)c1ccc(NC(=O)CCc2c(C)nc3c(c(C)nn3-c3ccccc3)c2C)cc1	/	/	5%	/	/	-1%
CCCCc1nc2c(c3c1C[C@H](C)OC3)CN(S(=O)(=O)c1ccc(C#N)cc1)CC2	-5%[7.66 µM]	/	-5%[9.22 µM]	/	/	/
Cc1cc(/C=N/NC(N)=S)c(C)n1-c1cccc(Cl)c1	2%	-2%	-18%	-3%	-7%	-5%
O=C(O)COc1ccc2c(c1)O/C(=C\c1cccs1)C2=O	/	1%	/	-5%	-1%	1.9µM*
O=C(Cn1c(=O)n(Cc2ccco2)c(=O)c2sc3ccccc3c21)Nc1ccccc1C(F)(F)F	/	/	-18%	/	/	-2%
O=C(COC(=O)CC1CCCC1)Nc1cc2c(cc1Cl)C(=O)c1ccccc1C2=O	0%	15µM*	?	3.5µM*	6.3µM*	13µM*
COc1cccc(-c2ccc(SCC(=O)NC3CCCCC3)nn2)c1	/	-3%	/	0%	12%	15µM*
O=C(c1cn(-c2ccccc2)nc1-c1cccs1)N1CCN(c2ccc(F)cc2)CC1	/	-8%	/	2%	-3%	13µM*
Cc1nn2c(C)c(C(=O)NCc3cccc(Br)c3)cnc2c1-c1ccccc1	/	/	/	/	/	-11%
CCOc1ccc(C(=O)NC(Cc2ccccc2)C(=O)OC)cc1 (stereo unspecified)	-2%	8%	8%	27%	?	4.8µM*
COc1ccccc1C(=O)N/N=C/c1ccc(Cl)s1	-1%	7%	?	10%	17%	19µM*
CCOC(=O)c1c(Oc2ccc(C(=O)OC)cc2)nnc(-c2ccccc2)c1-c1ccccc1	/	/	?	/	/	2%
Cc1ccc(NCc2ccco2)cc1C	-6%	2%	/	-4%	-2%	?
COc1ccc(-n2ncc3c(NCC(C)C)ncnc32)cc1	1%	?	2µM*	0.4µM*	0.35µM*	1.1µM*
O=C(Nc1ccc(N2CCCCCC2)cc1)c1ccccc1Cl	-3%	?	14µM*	21%	?	11µM*
Cc1cccc(NC(=O)CCc2c(C)nn(-c3ccc(N4CCOCC4)nn3)c2C)c1	/	6%	/	28%	26%	15µM*
O=C(CCCc1ccccc1)c1ccccc1	/	?	/	1.6µM*	1.4µM*	0.76µM*
COc1ccc2c(c1)sc1ncc(C(=O)NCc3ccc(Cl)cc3)c(=O)n12	/	/	?	/	/	4%
COc1cc(OC)cc(C(=O)Nc2ccc(-c3nc4ccccc4s3)cc2C)c1	/	/	10%	/	/	-6%
Cc1cc(-c2cc(C)c(O)c(C(C)(C)C)c2)cc(C(C)(C)C)c1O	1%[7.66 µM]	/	-9%[9.22 µM]	/	/	/
COc1ccc(CNC(=S)N/N=C(/C)c2ccccc2)cc1	/	18µM*	/	?	?	7.6µM*
CCCCCOc1ccc(Cl)cc1CN1CCOCC1	0%	21µM*	-4%	21%	?	15µM*
